# Measurements: PMC7862700, “An all-to-all approach to the identification of sequence-specific readers for epigenetic DNA modifications on cytosine”
# Experiments:
# Assay in all cases: DAPPL (digital affinity profiling via proximity ligation, sequencing); 10 mM Tris-HCl pH 7.5, 50 mM NaCl, 1 mM DTT, 4% glycerol, room temperature, 30 min; GST-TFs on glutathione beads, 16-mer random dsDNA library, 0.1% formaldehyde crosslink after washing; high values mean tight binding
# FLI1 = molecular target: T1, FLI1 (Homo sapiens, UniProt Q01543 1-452); conditions: protein: recombinant; tags: N-terminal GST; dsDNA, one strand shown
# T1 sequence: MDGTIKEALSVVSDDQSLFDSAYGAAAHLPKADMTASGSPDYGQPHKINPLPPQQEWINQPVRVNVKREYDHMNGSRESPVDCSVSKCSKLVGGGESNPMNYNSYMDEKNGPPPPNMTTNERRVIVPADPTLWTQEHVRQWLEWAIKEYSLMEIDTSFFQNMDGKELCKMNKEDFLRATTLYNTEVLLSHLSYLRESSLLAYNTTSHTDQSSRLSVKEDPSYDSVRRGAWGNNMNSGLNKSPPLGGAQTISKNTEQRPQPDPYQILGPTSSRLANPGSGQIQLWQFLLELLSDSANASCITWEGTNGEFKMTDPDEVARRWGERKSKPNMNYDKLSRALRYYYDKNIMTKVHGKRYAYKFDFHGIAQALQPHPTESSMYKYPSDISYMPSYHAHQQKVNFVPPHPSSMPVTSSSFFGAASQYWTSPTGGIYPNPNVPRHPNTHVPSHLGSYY
# Summary of the method: (§1)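 Human transcription factors were made in yeast as GST fusions, captured on glutathione beads and barcoded with DNA. With a tag-only sample included, the pool was incubated with 200 nmole of a random double-stranded 16-mer DNA library in Tris/NaCl/DTT/glycerol buffer at room temperature for 30 min, then crosslinked with 0.1% formaldehyde after washing, ligated by proximity, amplified and sequenced. For binding signal, each hexamer's read frequency for a factor is divided by its frequency for the tag-only sample.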
# ELK1 = molecular target: T2, ELK1 (Homo sapiens, UniProt P19419 1-428); conditions: protein: recombinant; tags: N-terminal GST; dsDNA, one strand shown
# T2 sequence: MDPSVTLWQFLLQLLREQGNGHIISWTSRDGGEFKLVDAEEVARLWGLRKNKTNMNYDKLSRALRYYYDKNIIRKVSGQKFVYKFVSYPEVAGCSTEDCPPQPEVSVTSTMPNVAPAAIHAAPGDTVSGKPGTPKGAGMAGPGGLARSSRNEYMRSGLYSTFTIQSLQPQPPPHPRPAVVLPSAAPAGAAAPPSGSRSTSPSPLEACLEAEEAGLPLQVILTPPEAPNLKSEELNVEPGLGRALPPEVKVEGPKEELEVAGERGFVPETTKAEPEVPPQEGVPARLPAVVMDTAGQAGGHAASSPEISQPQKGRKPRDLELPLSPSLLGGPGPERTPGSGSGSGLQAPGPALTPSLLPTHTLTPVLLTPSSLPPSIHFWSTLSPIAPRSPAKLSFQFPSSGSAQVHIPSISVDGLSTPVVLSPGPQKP
# Summary of the method: as §1
# GABPA = molecular target: T3, GABPA (Homo sapiens, UniProt Q06546 1-454); conditions: protein: recombinant; tags: N-terminal GST; dsDNA, one strand shown
# T3 sequence: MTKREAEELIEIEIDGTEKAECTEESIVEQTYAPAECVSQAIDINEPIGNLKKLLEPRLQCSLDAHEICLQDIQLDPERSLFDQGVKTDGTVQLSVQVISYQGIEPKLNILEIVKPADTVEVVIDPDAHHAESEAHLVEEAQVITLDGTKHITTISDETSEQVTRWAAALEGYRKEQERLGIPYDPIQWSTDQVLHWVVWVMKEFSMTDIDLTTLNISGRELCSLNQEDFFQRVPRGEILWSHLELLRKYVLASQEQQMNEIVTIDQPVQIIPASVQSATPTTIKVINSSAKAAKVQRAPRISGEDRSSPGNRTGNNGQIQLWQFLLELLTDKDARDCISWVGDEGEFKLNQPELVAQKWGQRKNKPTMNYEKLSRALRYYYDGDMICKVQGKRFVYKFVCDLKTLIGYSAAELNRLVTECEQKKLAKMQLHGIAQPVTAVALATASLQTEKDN
# Summary of the method: as §1
# ERG = molecular target: T4, ERG (Homo sapiens, UniProt P11308 1-479); conditions: protein: recombinant; tags: N-terminal GST; dsDNA, one strand shown
# T4 sequence: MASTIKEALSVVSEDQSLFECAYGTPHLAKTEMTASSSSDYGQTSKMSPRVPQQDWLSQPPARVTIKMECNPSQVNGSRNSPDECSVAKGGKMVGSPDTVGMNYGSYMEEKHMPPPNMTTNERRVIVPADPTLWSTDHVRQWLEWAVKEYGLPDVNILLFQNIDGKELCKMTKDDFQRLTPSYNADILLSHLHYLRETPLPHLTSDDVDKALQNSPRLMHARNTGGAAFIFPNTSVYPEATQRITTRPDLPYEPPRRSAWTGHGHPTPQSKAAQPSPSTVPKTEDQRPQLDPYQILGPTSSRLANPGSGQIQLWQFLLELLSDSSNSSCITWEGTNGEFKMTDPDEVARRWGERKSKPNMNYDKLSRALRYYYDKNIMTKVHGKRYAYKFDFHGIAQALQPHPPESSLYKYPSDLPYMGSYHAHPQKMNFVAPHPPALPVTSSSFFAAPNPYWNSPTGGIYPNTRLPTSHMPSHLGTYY
# Summary of the method: as §1
# ELF1 = ELF1 (Homo sapiens, UniProt P32519 1-619); conditions: protein: recombinant; tags: N-terminal GST; dsDNA, one strand shown
# Chain of ELF1 (P32519 whole entry): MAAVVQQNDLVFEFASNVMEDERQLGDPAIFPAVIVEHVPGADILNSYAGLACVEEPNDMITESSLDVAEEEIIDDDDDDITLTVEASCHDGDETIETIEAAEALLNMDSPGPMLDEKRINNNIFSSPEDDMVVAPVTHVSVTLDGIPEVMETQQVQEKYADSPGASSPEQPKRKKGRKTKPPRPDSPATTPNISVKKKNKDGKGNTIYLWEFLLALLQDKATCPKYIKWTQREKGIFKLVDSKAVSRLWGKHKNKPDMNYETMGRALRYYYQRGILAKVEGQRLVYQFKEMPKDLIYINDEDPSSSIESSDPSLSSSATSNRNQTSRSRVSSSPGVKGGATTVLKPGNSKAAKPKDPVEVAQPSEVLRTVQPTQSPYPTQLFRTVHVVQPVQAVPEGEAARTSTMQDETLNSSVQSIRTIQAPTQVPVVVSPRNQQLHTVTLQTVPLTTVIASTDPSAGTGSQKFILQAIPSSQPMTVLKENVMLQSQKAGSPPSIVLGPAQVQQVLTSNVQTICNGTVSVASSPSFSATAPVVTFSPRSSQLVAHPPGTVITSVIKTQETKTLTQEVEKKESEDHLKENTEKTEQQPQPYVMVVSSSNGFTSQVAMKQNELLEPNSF
# Summary of the method: as §1
# EHF = molecular target: T5, EHF (Homo sapiens, UniProt Q9NZC4 1-300); conditions: protein: recombinant; tags: N-terminal GST; dsDNA, one strand shown
# T5 sequence: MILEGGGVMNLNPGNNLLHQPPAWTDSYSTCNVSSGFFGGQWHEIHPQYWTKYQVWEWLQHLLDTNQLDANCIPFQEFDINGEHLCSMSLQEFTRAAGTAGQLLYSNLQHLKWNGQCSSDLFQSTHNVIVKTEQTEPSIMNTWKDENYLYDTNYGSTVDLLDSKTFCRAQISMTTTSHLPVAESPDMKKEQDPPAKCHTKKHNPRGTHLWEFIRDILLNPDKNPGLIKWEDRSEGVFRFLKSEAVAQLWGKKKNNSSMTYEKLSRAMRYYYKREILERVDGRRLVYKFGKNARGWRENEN
# Summary of the method: as §1
# SPI1 = SPI1 (Homo sapiens, UniProt P17947 1-270); conditions: protein: recombinant; tags: N-terminal GST; dsDNA, one strand shown
# Summary of the method: as §1
# SPIB = SPIB (Homo sapiens, UniProt Q01892 1-262); conditions: protein: recombinant; tags: N-terminal GST; dsDNA, one strand shown
# Chain of SPIB (Q01892 whole entry): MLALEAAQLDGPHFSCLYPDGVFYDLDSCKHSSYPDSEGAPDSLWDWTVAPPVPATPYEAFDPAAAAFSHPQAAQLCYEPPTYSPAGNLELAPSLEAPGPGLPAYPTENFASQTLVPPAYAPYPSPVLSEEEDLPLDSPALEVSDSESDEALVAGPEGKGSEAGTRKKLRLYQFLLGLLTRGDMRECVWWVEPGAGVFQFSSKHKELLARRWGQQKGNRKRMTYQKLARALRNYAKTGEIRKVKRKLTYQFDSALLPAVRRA
# Summary of the method: as §1
# ELK3 = molecular target: T6, ELK3 (Homo sapiens, UniProt P41970 1-407); conditions: protein: recombinant; tags: N-terminal GST; dsDNA, one strand shown
# T6 sequence: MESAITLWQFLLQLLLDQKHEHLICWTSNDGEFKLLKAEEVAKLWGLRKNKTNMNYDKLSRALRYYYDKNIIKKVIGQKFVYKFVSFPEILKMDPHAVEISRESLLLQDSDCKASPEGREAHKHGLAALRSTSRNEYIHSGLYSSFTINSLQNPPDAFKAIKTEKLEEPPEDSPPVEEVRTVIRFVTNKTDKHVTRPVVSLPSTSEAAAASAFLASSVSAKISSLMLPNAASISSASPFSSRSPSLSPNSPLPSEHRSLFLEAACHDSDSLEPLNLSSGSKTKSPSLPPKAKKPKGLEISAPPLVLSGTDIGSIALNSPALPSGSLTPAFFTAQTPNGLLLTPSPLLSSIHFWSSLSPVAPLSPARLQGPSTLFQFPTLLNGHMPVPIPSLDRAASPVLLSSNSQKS
# Summary of the method: as §1
# FEV = molecular target: T7, FEV (Homo sapiens, UniProt Q99581 1-238); conditions: protein: recombinant; tags: N-terminal GST; dsDNA, one strand shown
# T7 sequence: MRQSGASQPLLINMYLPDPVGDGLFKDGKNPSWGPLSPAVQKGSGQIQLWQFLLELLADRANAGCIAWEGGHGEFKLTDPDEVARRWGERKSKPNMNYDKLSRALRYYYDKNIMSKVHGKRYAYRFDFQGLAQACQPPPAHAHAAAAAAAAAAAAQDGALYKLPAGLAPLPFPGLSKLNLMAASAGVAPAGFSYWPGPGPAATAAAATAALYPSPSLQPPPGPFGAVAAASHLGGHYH
# Summary of the method: as §1
# ETV5 = ETV5 (Homo sapiens, UniProt P41161 1-510); conditions: protein: recombinant; tags: N-terminal GST; dsDNA, one strand shown
# Chain of ETV5 (P41161 whole entry): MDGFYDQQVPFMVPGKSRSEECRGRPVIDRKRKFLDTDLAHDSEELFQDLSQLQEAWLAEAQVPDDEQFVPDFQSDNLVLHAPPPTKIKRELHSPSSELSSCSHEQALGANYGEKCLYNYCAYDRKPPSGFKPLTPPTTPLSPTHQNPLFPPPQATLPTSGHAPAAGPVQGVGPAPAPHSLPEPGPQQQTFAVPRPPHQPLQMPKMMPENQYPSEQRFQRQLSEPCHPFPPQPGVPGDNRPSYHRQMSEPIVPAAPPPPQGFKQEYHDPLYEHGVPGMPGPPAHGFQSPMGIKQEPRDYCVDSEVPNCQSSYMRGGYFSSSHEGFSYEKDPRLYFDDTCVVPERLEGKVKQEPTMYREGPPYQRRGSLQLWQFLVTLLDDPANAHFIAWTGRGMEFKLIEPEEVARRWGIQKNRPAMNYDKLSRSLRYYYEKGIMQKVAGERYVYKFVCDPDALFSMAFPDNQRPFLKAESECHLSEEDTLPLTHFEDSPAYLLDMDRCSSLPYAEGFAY
# Summary of the method: as §1
# HSF1 = HSF1 (Homo sapiens, UniProt Q00613 1-529); conditions: protein: recombinant; tags: N-terminal GST; chain copies: 3; dsDNA, one strand shown
# Chain of HSF1 (Q00613 whole entry): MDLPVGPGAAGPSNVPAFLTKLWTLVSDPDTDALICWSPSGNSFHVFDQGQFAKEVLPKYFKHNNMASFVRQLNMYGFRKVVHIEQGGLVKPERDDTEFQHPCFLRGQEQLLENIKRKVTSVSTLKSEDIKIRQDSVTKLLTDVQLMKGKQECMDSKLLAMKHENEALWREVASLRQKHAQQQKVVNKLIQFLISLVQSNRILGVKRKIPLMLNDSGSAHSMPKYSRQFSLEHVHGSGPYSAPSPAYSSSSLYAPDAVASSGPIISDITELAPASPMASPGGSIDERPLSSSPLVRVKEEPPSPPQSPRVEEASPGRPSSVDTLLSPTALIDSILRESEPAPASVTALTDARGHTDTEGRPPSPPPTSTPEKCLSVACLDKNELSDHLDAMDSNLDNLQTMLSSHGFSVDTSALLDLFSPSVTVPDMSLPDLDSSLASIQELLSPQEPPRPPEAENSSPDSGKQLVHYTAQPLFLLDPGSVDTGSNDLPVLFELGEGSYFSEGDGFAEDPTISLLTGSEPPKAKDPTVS
# Summary of the method: as §1
# SPIC = molecular target: T8, SPIC (Homo sapiens, UniProt Q8N5J4 1-248); conditions: protein: recombinant; tags: N-terminal GST; dsDNA, one strand shown
# T8 sequence: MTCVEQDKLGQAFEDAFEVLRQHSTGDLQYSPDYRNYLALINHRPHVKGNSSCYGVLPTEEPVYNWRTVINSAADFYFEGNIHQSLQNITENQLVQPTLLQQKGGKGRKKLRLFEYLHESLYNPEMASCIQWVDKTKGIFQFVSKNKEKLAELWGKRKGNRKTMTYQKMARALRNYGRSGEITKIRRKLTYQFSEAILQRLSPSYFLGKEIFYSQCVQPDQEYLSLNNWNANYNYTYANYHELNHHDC
# Summary of the method: as §1
# ELF4 = ELF4 (Homo sapiens, UniProt Q99607 1-663); conditions: protein: recombinant; tags: N-terminal GST; dsDNA, one strand shown
# Chain of ELF4 (Q99607 whole entry): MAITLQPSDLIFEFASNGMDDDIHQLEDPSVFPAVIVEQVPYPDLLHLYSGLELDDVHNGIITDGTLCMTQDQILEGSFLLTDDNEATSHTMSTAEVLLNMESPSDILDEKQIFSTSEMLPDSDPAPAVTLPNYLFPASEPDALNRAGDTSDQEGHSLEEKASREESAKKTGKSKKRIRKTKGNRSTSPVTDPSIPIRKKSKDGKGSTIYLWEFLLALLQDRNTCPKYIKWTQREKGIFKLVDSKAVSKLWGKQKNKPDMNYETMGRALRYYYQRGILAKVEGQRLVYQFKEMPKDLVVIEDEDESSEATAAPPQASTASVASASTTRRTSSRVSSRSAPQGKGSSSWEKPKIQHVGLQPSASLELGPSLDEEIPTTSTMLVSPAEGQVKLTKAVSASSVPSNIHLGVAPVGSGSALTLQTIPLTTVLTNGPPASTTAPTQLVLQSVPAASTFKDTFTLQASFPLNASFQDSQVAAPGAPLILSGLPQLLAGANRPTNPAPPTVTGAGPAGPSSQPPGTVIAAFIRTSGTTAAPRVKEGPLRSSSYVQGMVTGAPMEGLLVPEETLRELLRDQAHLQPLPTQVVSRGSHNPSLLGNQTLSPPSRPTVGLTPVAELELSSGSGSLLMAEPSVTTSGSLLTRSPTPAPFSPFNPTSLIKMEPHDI
# Summary of the method: as §1
# ELK4 = molecular target: T9, ELK4 (Homo sapiens, UniProt P28324-2 1-405); conditions: protein: recombinant; tags: N-terminal GST; dsDNA, one strand shown
# T9 sequence: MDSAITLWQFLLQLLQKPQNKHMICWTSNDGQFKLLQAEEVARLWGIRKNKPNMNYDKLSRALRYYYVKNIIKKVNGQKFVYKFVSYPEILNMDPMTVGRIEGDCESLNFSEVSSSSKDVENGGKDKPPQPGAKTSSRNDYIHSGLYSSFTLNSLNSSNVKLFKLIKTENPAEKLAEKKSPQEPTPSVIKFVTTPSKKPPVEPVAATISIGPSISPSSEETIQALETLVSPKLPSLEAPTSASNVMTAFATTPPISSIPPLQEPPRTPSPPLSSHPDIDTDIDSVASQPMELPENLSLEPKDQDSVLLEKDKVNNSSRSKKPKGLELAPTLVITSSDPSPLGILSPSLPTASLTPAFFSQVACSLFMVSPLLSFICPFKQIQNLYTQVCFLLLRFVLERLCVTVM
# Summary of the method: as §1
# ETV2 = molecular target: T10, ETV2 (Homo sapiens, UniProt O00321 1-342); conditions: protein: recombinant; tags: N-terminal GST; dsDNA, one strand shown
# T10 sequence: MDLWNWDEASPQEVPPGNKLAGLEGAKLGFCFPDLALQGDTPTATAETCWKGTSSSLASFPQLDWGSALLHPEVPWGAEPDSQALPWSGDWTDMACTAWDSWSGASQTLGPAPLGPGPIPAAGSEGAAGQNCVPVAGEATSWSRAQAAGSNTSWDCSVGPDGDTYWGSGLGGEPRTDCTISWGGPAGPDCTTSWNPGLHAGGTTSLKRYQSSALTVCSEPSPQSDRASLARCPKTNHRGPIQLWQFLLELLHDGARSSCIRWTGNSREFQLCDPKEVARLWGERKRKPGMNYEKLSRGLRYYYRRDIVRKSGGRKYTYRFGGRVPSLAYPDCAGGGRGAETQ
# Summary of the method: as §1
# ELF3 = molecular target: T11, ELF3 (Homo sapiens, UniProt P78545 1-371); conditions: protein: recombinant; tags: N-terminal GST; dsDNA, one strand shown
# T11 sequence: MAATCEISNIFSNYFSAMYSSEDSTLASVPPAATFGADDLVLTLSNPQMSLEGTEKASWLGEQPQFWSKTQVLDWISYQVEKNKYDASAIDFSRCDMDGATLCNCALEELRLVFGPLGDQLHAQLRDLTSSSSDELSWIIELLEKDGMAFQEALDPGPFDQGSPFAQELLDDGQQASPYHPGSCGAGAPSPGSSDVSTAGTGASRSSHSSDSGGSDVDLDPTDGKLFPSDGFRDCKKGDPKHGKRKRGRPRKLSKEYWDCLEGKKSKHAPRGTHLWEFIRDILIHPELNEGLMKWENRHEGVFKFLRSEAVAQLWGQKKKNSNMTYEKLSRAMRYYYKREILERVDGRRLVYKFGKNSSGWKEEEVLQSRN
# Summary of the method: as §1
# CRX = CRX (Homo sapiens, UniProt O43186 1-299); conditions: protein: recombinant; tags: N-terminal GST; dsDNA, one strand shown
# Chain of CRX (O43186 whole entry): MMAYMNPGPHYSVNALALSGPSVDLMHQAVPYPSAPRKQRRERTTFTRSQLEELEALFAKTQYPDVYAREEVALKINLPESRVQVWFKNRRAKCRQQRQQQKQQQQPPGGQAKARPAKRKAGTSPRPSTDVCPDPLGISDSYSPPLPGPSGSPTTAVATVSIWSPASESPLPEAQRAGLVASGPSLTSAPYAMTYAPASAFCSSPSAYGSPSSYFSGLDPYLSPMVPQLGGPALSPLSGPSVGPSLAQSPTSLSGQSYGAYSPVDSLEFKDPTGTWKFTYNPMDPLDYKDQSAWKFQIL
# Summary of the method: as §1
# ETV1 = ETV1 (Homo sapiens, UniProt P50549 1-477); conditions: protein: recombinant; tags: N-terminal GST; dsDNA, one strand shown
# Chain of ETV1 (P50549 whole entry): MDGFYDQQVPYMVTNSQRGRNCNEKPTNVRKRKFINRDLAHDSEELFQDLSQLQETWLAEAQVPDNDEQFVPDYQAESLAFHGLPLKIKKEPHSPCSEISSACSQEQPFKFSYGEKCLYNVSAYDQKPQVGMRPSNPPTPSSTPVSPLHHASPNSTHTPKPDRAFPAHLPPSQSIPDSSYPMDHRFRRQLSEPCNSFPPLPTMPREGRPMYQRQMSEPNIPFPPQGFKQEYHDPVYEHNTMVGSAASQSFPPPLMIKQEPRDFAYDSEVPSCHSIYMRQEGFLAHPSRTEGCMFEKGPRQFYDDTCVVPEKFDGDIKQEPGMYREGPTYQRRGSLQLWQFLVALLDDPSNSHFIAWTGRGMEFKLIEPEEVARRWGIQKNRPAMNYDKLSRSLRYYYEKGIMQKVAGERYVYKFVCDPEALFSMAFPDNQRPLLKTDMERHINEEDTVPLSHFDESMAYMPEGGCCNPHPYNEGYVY
# Summary of the method: as §1
sequence,measurement,setting,value
CCAATT,binding signal,FLI1,"1.2 fold enrichment (6-mer frequency, TF over GST control)"
same,binding signal,ELK1,"1.24 fold enrichment (6-mer frequency, TF over GST control)"
same,binding signal,GABPA,"1.25 fold enrichment (6-mer frequency, TF over GST control)"
same,binding signal,ERG,"1.24 fold enrichment (6-mer frequency, TF over GST control)"
same,binding signal,ELF1,"1.16 fold enrichment (6-mer frequency, TF over GST control)"
same,binding signal,EHF,"1.25 fold enrichment (6-mer frequency, TF over GST control)"
same,binding signal,SPI1,"1.23 fold enrichment (6-mer frequency, TF over GST control)"
same,binding signal,SPIB,"1.28 fold enrichment (6-mer frequency, TF over GST control)"
same,binding signal,ELK3,"1.18 fold enrichment (6-mer frequency, TF over GST control)"
same,binding signal,FEV,"1.23 fold enrichment (6-mer frequency, TF over GST control)"
same,binding signal,ETV5,"1.26 fold enrichment (6-mer frequency, TF over GST control)"
same,binding signal,HSF1,"1.09 fold enrichment (6-mer frequency, TF over GST control)"
same,binding signal,SPIC,"1.31 fold enrichment (6-mer frequency, TF over GST control)"
same,binding signal,ELF4,"1.32 fold enrichment (6-mer frequency, TF over GST control)"
same,binding signal,ELK4,"1.09 fold enrichment (6-mer frequency, TF over GST control)"
same,binding signal,ETV2,"1.27 fold enrichment (6-mer frequency, TF over GST control)"
same,binding signal,ELF3,"1.39 fold enrichment (6-mer frequency, TF over GST control)"
same,binding signal,CRX,"1.05 fold enrichment (6-mer frequency, TF over GST control)"
same,binding signal,ETV1,"1.26 fold enrichment (6-mer frequency, TF over GST control)"
